In PubChem BioAssay AID1508622 (National Center for Advancing Translational Sciences (NCATS), 2021) one finds Potency data, which are given here for 39 molecules.

Molecules are shown by their SMILES. Calls of active or inactive are those of the source. A call without a number means that no potency is given here. Calls come from the whole dose curve; as a rule, active = well fitted activation curve with a large enough effect; inconclusive = small, poorly fitted or top-dose-only effect; inactive = no such curve, though single readings can be large or run the other way.
Potency is the fitted concentration of half-maximal effect.

The assay is described as follows: Confirmatory qHTS for Identification of Small Molecule Activators of Huntingtin-Antisense Promoter Activity. The conditions noted are these: HEK293 HTT-AS promoter firefly luciferase reporter, 24 h; series mostly up to 57.5 µM. Summed up:
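Plated reporter HEK293 cells (24 h) received library compounds at up to 57.5 uM final or 50 uM PTC124, incubated 24 h at 37C; firefly luciferase luminescence was then recorded with Dual-Glo reagent.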
In general terms: qHTS replaces the single test concentration by a dilution series.
`O=C(COCc1cc(-c2ccc3c(c2)OCO3)on1)N1CCN(c2cccc(C(F)(F)F)c2)CC1`: the Potency result is “inactive”.

For the molecule `COc1ccc(CCNC(=O)c2ccc3c(c2)N(Cc2ccc(F)cc2)CCS3)cc1OC`, the Potency entry is “inactive”.

Take `CCOc1ccc(S(=O)(=O)NCCc2sc3nc(-c4ccc(F)cc4)nn3c2C)cc1`: the Potency entry was “inactive”.

Turning to `COc1ccc(S(=O)(=O)N2CCC(C(=O)Nc3ccc(Oc4ccccc4)cc3)CC2)cc1OC`, the Potency result is “inactive”.

Regarding `COc1ccc(-c2nc(CSCC(=O)NCCc3ccc(OC)c(OC)c3)c(C)o2)cc1`, the Potency entry was “inactive”.

As for `CCOc1ccccc1CNC(=O)c1ccc2nc(Cc3ccc(OC)cc3)oc2c1`, the Potency entry is “inactive”.

Consider `CCCOc1ccc(C2c3c(-c4ccccc4O)n[nH]c3C(=O)N2CCCOCC)cc1OCC` (centres undefined), for which the Potency entry is “inactive”.

Consider `COCCNc1nc(NCc2cccc(Cl)c2)c2cnn(C)c2n1`, for which the Potency result is “inactive”.

With `Cc1ccccc1C(=O)Nc1sc2c(c1C(=O)O)CCC(C(C)(C)C)C2` (centres undefined), the Potency entry is “inactive”.

Take `Cc1ccc2nc(SCc3nc(-c4ccccc4C)no3)[nH]c2c1`: the Potency entry was “inactive”.

With `Cc1ccc(NC(=O)Cn2cc(S(=O)(=O)Cc3ccccc3)c3ccccc32)cc1C`, the Potency result is “inactive”.

Take `CCCCc1nc2cc(C=CC(=O)NO)ccc2n1CCN(CC)CC`: the Potency is 8.49 µM (active).

Consider `Cc1ccc(NCc2cccn2-c2nnc(N3CCC(C(=O)NC(C)C)CC3)s2)cc1`, for which the Potency entry was “inactive”.

Turning to `Cc1ccc(NC(=O)c2ccc(F)c(S(=O)(=O)N3CCc4ccccc4C3)c2)cc1F`, the Potency entry was “inactive”.

As for `Cc1ccc(CN2CCC(CNC(=O)c3cnn(-c4ccccc4Cl)c3C3CCN(C(=O)OC(C)(C)C)CC3)CC2)cc1`, the Potency result is “inactive”.

On to `CCOc1ccc(CNC(=O)c2ccc3nc(Cc4ccc(OC)cc4)oc3c2)cc1OC`, for which the Potency entry was “inactive”.

As for `O=C(NCC(c1ccc2c(c1)OCO2)N1CCN(c2ccc(F)cc2)CC1)c1cccc([N+](=O)[O-])c1` (centres undefined), the Potency entry is “inactive”.

For `C#CCOc1ccc(-c2nnc(Nc3cccc(C)c3)c3ccccc23)cc1`, the Potency result was “inactive”.

In the case of `Cc1ccc(N(C)C(=O)Cn2cnc3onc(-c4ccc(F)cc4)c3c2=O)cc1C`, the Potency result is “inactive”.

Regarding `Cc1nc(-c2ccc(Cl)cc2)sc1CCNC(=O)Cc1ccc(F)cc1`, the Potency result is “inactive”.

Take `Cc1ccc2onc(CC(=O)N3CCN(c4cc(Cl)ccc4C)CC3)c2c1`: the Potency result was “inactive”.

For `Cc1nc(-c2ccc(S(=O)(=O)Nc3ccc(C)c(N(C)C)c3)cc2)co1`, the Potency entry was “inactive”.

For `O=C(NCc1ccccc1)C(=O)NCC(c1ccco1)S(=O)(=O)c1ccc(Cl)cc1` (centres undefined), the Potency entry was “inactive”.

In the case of `CCOc1ccc(-n2ccnc2SCC(=O)Nc2ccc3c(c2)OCO3)cc1`, the Potency result is “inactive”.

For `CC(=O)c1cccc(NS(=O)(=O)c2cccc(S(=O)(=O)c3ccc(Br)cc3)c2)c1`, the Potency result is “inactive”.

As to `Cc1ccc(Cn2c(=O)c3ccccc3n3c(-c4cccc(O)c4)nnc23)cc1`, the Potency entry was “inactive”.

`CCN(C(=O)C1CCC(CNS(=O)(=O)c2cccc3nsnc23)CC1)c1ccccc1` (centres undefined): the Potency entry is “inactive”.

Consider `O=C(NCc1ccc(F)cc1)c1ccc(CS(=O)(=O)c2ccc(Cl)cc2)o1`, for which the Potency entry was “inactive”.

Take `Cc1cc(C)cc(NC(=O)C2CCCN2S(=O)(=O)c2ccc3c(c2)CCCC(=O)N3)c1` (centres undefined): the Potency entry was “inactive”.

In the case of `Cc1cccc(S(=O)(=O)Nc2cccc(-c3ccc(N4CCCCC4)nn3)c2)c1`, the Potency is 2.39 µM (active).

Consider `Cc1ccccc1CN1CCc2nc(N3CCN(c4ccccn4)CC3)ncc2C1`, for which the Potency result is “inactive”.

For the molecule `CCC1=Nc2cc(C(=O)NC3CCCC3)ccc2Sc2ccc(Cl)cc21`, the Potency result was “inactive”.

With `CSc1cccc(NC(=O)C2CCN(C(=O)c3cnn(-c4ccccc4)c3-n3cccc3)CC2)c1`, the Potency entry was “inactive”.

In the case of `Cc1ccc(Cl)cc1N1CCN(C(=O)c2cnc(N3CCOCC3)c3ccccc23)CC1`, the Potency entry was “inactive”.

For `Cc1ccc2c(c1)N(C(=O)c1ccc(F)cc1)C(C)(C)CC2(C)c1ccccc1` (centres undefined), the Potency entry was “inactive”.

For the molecule `COc1ccccc1NC(=O)CN1C(=O)C(C)(C)c2ccccc21`, the Potency result is “inactive”.

Consider `CCOc1ccc(NC(=O)c2c(Nc3ccccc3C)sc(C(=O)c3ccccc3)c2N)cc1`, for which the Potency result was “inactive”.

Regarding `Cc1oc(-c2ccc(C(=O)NCCCOC(C)C)cc2)nc1CS(=O)(=O)c1ccccc1`, the Potency entry was “inactive”.

With `Cc1ccc(Cl)cc1-n1ncc2c(NCCCc3ccccc3)ncnc21`, the Potency result was “inactive”.
